Out of some 5,500 compounds screened, about 2,000 (36%) were called active. Inconclusive results (about 18%) are left out. Rule as the data show it: active = normalized growth mostly below about 0.91 (no sharp cut-off); inconclusive = no clear call, values can overlap the other calls; inactive = mostly above about 0.92. This is one part of the list.
Experiment: chemical genetic growth profiling, strain panel (AID 1159580);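 also: tested at 20 µM; growth read once vehicle control cultures reached saturation at 30 °C; 1 = growth at the plate median or of vehicle wells; lower values mean less growth of the strain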
Details: S. cerevisiae deletion strains, growth OD

Measured: normalized growth

CC(=O)N[C@@H](CC(=O)O)C(=O)O
inactive: locus YAL013W, strain DEP1, stronger effect = lower value 1.01 | locus YAL021C, strain ccr4, stronger effect = lower value 0.998 | locus YAL026C, strain drs2, stronger effect = lower value 1.01 | locus YAL030W, strain snc1, stronger effect = lower value 0.997 | locus YBL061C, strain skt5, stronger effect = lower value 1.01 | locus YBR009C, strain hhf1, stronger effect = lower value 1.01 | locus YBR021W, strain FUR4, stronger effect = lower value 1.02 | locus YBR023C, strain chs3, stronger effect = lower value 1 | locus YBR171W, strain sec66, stronger effect = lower value 1 | locus YBR229C, strain ROT2, stronger effect = lower value 1.01 | locus YBR231C, strain swc5, stronger effect = lower value 0.982 | locus YBR279W, strain paf1, stronger effect = lower value 1 | locus YCL011C, strain gbp2, stronger effect = lower value 1.01 | locus YCL016C, strain dcc1, stronger effect = lower value 1 | locus YCL029C, strain bik1, stronger effect = lower value 1.03 | locus YCL069W, strain vba3, stronger effect = lower value 1.01 | locus YCR088W, strain abp1, stronger effect = lower value 1 | locus YDL005C, strain med2, stronger effect = lower value 0.997 | locus YDL035C, strain GPR1, stronger effect = lower value 1 | locus YDL040C, strain nat1, stronger effect = lower value 1.01 | locus YDL074C, strain BRE1, stronger effect = lower value 1.01 | locus YDL101C, strain DUN1, stronger effect = lower value 1.01 | locus YDL134C, strain PPH21, stronger effect = lower value 1.01 | locus YDL185W, strain tfp1, stronger effect = lower value 1.02 | locus YDL192W, strain arf1, stronger effect = lower value 1.02 | locus YDR001C, strain nth1, stronger effect = lower value 1.01 | locus YDR069C, strain doa4, stronger effect = lower value 1.03 | locus YDR101C, strain arx1, stronger effect = lower value 1.02 | locus YDR137W, strain rgp1, stronger effect = lower value 0.997 | locus YDR150W, strain NUM1, stronger effect = lower value 1.01 | locus YDR159W, strain sac3, stronger effect = lower value 0.969 | locus YDR162C, strain NBP2, stronger effect = lower value 1.01 | locus YDR195W, strain ref2 0.972 | locus YDR297W, strain sur2, stronger effect = lower value 1.02 | locus YDR318W, strain mcm21, stronger effect = lower value 1.01 | locus YDR334W, strain swr1, stronger effect = lower value 1.01 | locus YDR335W, strain msn5, stronger effect = lower value 1.01 | locus YDR388W, stronger effect = lower value 1.01 | locus YDR392W, strain spt3, stronger effect = lower value 0.932 | locus YDR502C, strain sam2, stronger effect = lower value 1.02 | locus YEL003W, strain gim4, stronger effect = lower value 1.01 | locus YEL037C, strain rad23, stronger effect = lower value 1.01 | locus YEL061C, strain CIN8 (second series), stronger effect = lower value 1.01 | locus YEL061C, strain CIN8, stronger effect = lower value 1.01 | locus YER015W, strain faa2, stronger effect = lower value 1.01 | locus YER016W, strain bim1, stronger effect = lower value 1 | locus YER110C, stronger effect = lower value 1.02 | locus YER111C, strain swi4, stronger effect = lower value 1.01 | locus YER155C, strain BEM2 (second series), stronger effect = lower value 0.999 | locus YER155C, strain BEM2, stronger effect = lower value 1.01 | locus YER167W, strain BCK2, stronger effect = lower value 1.01 | locus YFR010W, strain ubp6, stronger effect = lower value 1 | locus YGL078C, strain dbp3, stronger effect = lower value 1.01 | locus YGL086W, strain mad1, stronger effect = lower value 1.01 | locus YGL167C, strain pmr1, stronger effect = lower value 1 | locus YGL173C, strain kem1, stronger effect = lower value 1.02 | locus YGL227W, strain vid30, stronger effect = lower value 1.01 | locus YGL240W, strain doc1, stronger effect = lower value 0.984 | locus YGL248W, strain PDE1, stronger effect = lower value 1 | locus YGL253W, strain hxk2, stronger effect = lower value 1.01 | locus YGR078C, strain PAC10, stronger effect = lower value 1.01 | locus YGR135W, strain pre9, stronger effect = lower value 1.01 | locus YGR229C, strain SMI1, stronger effect = lower value 1.01 | locus YGR252W, strain gcn5, stronger effect = lower value 0.959 | locus YHR013C, strain ard1, stronger effect = lower value 1.01 | locus YHR027C, strain rpn1, stronger effect = lower value 0.993 | locus YHR030C, strain SLT2, stronger effect = lower value 1.01 | locus YHR079C, strain IRE1 (second series), stronger effect = lower value 1.01 | locus YHR094C, strain hxt1, stronger effect = lower value 1.01 | locus YHR129C, strain ARP1, stronger effect = lower value 0.997 | locus YHR142W, strain chs7, stronger effect = lower value 1.01 | locus YHR200W, strain rpn10, stronger effect = lower value 1.02 | locus YIL066C, strain RNR3, stronger effect = lower value 1.02 | locus YIL073C, strain SPO22, stronger effect = lower value 1.02 | locus YIL125W, strain kgd1, stronger effect = lower value 1.01 | locus YIR030C, strain dcg1, stronger effect = lower value 1.03 | locus YJL092W, strain hpr5, stronger effect = lower value 1.01 | locus YJL095W, strain BCK1 (second series), stronger effect = lower value 0.999 | locus YJL095W, strain BCK1, stronger effect = lower value 1.02 | locus YJL115W, strain asf1, stronger effect = lower value 1 | locus YJL129C, strain trk1, stronger effect = lower value 1 | locus YJL134W, strain LCB3, stronger effect = lower value 1.01 | locus YJL154C, strain vps35, stronger effect = lower value 1.01 | locus YJL164C, strain tpk1, stronger effect = lower value 1 | locus YJL166W, strain qcr8, stronger effect = lower value 1.01 | locus YJL168C, strain set2, stronger effect = lower value 1.01 | locus YJL187C, strain SWE1 (second series), stronger effect = lower value 1.01 | locus YJL187C, strain SWE1, stronger effect = lower value 1.03

From PubChem BioAssay AID1159580 (chemical genetic matrix, 2015)
